Screening data deposited in PubChem by several laboratories.
Jurkat NFkB inh: inhibitors of induced NF-kB luciferase reporter, primary screen, TCR NF-kB activation inhibitor project, cell-based, luminescence, uHTS | Jurkat, PMA/ionomycin-induced NF-kB luciferase reporter | inhibition, % at 4 µM | 330,000 compounds, 0.53% hits; in the data active means inhibition above about 50%
Shn3 3UTR inh: reduction of Shn3 3'UTR firefly luciferase signal, primary screen, Schnurri-3 inhibitor project, cell-based, Clone20 osteoblasts, set 2. AID 588674, 2011. Clone20 osteoblast Shn3 3'UTR firefly luciferase, 24 h. 360,000 compounds, 0.52% hits. inhibition, % at 12.5 µM;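 active means mean inhibition of at least 75% with every replicate also reaching 75%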;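 further: 0% = median of neutral control wells and 100% = pilot-screen positive control compound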
LMP1 NFkB inh: EBV LMP1-driven NF-kappaB luciferase reporter inhibitors, primary screen, cell-based, luminescence, single point; 350,000 compounds, 0.69% hits; LMP1-induced NF-kappaB luciferase reporter cells; inhibition, % at 12.5 µM; AID 504558, 2011; in the data active means inhibition above about 41%;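 further: 0% = neutral control wells and 100% = reference inhibitor control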
Gli-Sufu antag: Gli-Sufu pathway antagonists, primary screen, luciferase luminescence, Sufu-KO-LIGHT cells, uHTS | Sufu-KO-LIGHT fibroblasts, Gli luciferase reporter luminescence | inhibition, % at 5 µM | 340,000 compounds, 0.74% hits;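 active means inhibition above about 55%, limit read from the data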;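 further: 0% = DMSO-treated cells and 100% = wells with medium but no cells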
697 NFkB inh: inhibitors of PMA/ionomycin-induced NF-kB reporter, 697 cells, primary screen, B-cell NF-kB inhibitor project, cell-based, luminescence, uHTS; 697 B-cell NF-kB luciferase reporter, 16 h; inhibition, % at 4 µM; 330,000 compounds, 0.33% hits; in the data active means inhibition above about 35%
TRPM1 prom inh: inhibitors of MITF-dependent TRPM1 promoter reporter, primary screen, cell-based, SK-MEL-5, single point, luciferase; inhibition, % at 12.5 µM; SK-MEL-5 TRPM1 promoter luciferase, 24 h; 330,000 compounds, 0.83% hits;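 active means mean inhibition across replicates of 60% or more, whatever share of single replicates reaches that level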
* = called active by the depositor; · = no result shown; ! = a repeat was not active. An excerpt weighted towards active compounds, which were near 2.3% of everything screened.

SMILES | Jurkat NFkB inh | Shn3 3UTR inh | LMP1 NFkB inh | Gli-Sufu antag | 697 NFkB inh | TRPM1 prom inh
Cc1ccc(N2CCN(C3=NC(=O)/C(=C\c4cn[nH]c4-c4ccccc4)S3)CC2)cc1 | 7.9 | 42.1 | 68.6* | 44.5 | 29.1 | 9.0
CCC1(c2ccc(F)cc2)NC(=O)N(CC(=O)N2CCN(C(=O)c3cccs3)CC2)C1=O (configuration not stated) | 2.5 | -11.9 | -2.1 | -10.6 | 1.7 | 21.3
CC(C)CC(NC(=O)OCc1ccccc1)C(=O)NC(Cc1ccccc1)C(=O)CCl (configuration not stated) | · | 64.4 | 1.6 | -4.7 | · | 114.0*
CN(C(=O)COc1ncnc2ccc(Br)cc12)C1CCCCC1 | · | 2.5 | -6.2 | · | · | ·
COc1cc(NCCCCCCN)c2ncccc2c1OC | · | 6.8 | 56.4* | 7.8 | · | 7.6
CCCC(=O)NC(c1ccccc1)c1ccc2cccnc2c1O (configuration not stated) | 39.2 | 93.3* | 39.7 | -10.8 | -38.1 | 64.8*
Cc1ccc(NC(=O)c2ccc3c(c2)OCCO3)nc1 | -110.1 | 23.2 | 49.6* | -56.8 | -238.4 | 12.7
Cc1ccccc1OCC(O)Cn1c(=N)n(Cc2ccccc2)c2ccccc21 (configuration not stated) | 24.2 | 87.2* | -3.9 | 35.0 | -35.9 | 17.7
CCCc1ccc(-c2cc(C(=O)N/N=C/c3ccc([N+](=O)[O-])o3)c3ccccc3n2)cc1 | -13.2 | -10.3 | 58.5* | -53.5 | -77.6 | 50.6
Cc1cc(C(=O)CSc2nnc(-c3ccccc3)n2-c2ccccc2)c(C)n1-c1ncn[nH]1 | -12.8 | 0.0 | 1.0 | 7.8 | -1.1 | 3.2
COc1ccc(OC)c(C2C(C(=O)N(C)C)=C(C)Nc3nc4ccccc4n32)c1 (configuration not stated) | -31.4 | -8.5 | 1.2 | -9.4 | -53.8 | 3.3
COc1cc2c(cc1OC)C(c1cc(Br)ccc1F)N(C(=O)CCl)CC2 (configuration not stated) | 41.5 | 97.7* | -10.3 | 6.7 | -33.1 | 98.4*
CS(=O)(=O)N1CCc2cc(C(=O)Nc3ccc(Br)cc3)ccc21 | -52.5 | -0.6 | -8.7 | -15.7 | -68.3 | -16.8
CCOc1ccc(C(=O)Nc2cccc(C(=O)O)c2C)cc1Cl | 22.4 | 8.0 | 15.5 | -21.5 | -50.6 | 66.9*
COc1cc2c(cc1OC)C(C1C(=O)CC(C)(C)CC1=O)N(C(=O)CCl)CC2 (configuration not stated) | 10.9 | 1.5 | 5.6 | -3.9 | 21.5 | -0.5
CS(=O)(=O)c1ccc(C(=O)NCCN2C(=O)S/C(=C\c3cccnc3)C2=O)cc1[N+](=O)[O-] | 17.7 | 40.5 | -9.1 | -1.0 | -77.8 | 69.5*
CCC(CO)[n+]1c(C)cc(/C=C2\Sc3ccccc3N2Cc2ccccc2)cc1C (configuration not stated) | · | 75.7 | -2.9 | 87.3* | · | 81.8*
COc1ccc(NC(=O)CN(C)C(=O)c2cccc(S(=O)(=O)N3CCN(Cc4ccccc4)CC3)c2)cc1 | -5.3 | 57.3 | 16.7 | 39.2 | -64.1 | 9.5
CCCc1cc(=O)c2c(O)ccc(OC)c2o1 | 11.6 | 6.3 | 55.3* | 0.3 | 10.0 | -3.1
CN(C(=O)CCN1C(=O)c2ccccc2C1=O)C1CCCCC1 | -2.1 | 0.4 | -4.1 | 1.8 | -3.9 | -2.8
Cc1c(Cl)cccc1NC(=O)CC(C(=O)O)C1CCCO1 (configuration not stated) | 6.6 | 4.5 | -4.9 | 4.2 | 12.9 | 0.9
Cc1cc2ccccn2c1C(=O)c1cc([N+](=O)[O-])cc([N+](=O)[O-])c1 | 16.5 | -1.8 | 5.8 | -6.0 | -3.3 | 9.7
O=C(C[n+]1ccccc1)c1ccc(-c2ccccc2)cc1 | -3.5 | -30.1 | 9.2 | 10.8 | -4.6 | 5.6
O=C(COc1ccc2ccccc2c1Br)Nn1cnnc1 | 13.7 | 10.2 | -2.7 | 9.2 | 2.4 | 5.5
